From PubChem BioAssay (EPA / NIEHS)
Records with an inconclusive call do not appear. The source made the active and inactive calls. How the source made its calls: active means hit-call score of the fitted dose curve at least 0.9, where 1 is the maximum; inconclusive means response in the unintended direction; inactive means score below 0.9.

These compounds were tested against AR (gene 367) (UniProt P10275) (assay: ACEA_AR_agonist_80hr: ACEA Biosciences xCELLigence Real-Time Cell Analysis on Androgen Receptor Agonism for Proliferation (AID 2283783);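 further: hits increase impedance growth signal above DMSO baseline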).
Sequence of AR (gene 367) (P10275 whole entry, looked up): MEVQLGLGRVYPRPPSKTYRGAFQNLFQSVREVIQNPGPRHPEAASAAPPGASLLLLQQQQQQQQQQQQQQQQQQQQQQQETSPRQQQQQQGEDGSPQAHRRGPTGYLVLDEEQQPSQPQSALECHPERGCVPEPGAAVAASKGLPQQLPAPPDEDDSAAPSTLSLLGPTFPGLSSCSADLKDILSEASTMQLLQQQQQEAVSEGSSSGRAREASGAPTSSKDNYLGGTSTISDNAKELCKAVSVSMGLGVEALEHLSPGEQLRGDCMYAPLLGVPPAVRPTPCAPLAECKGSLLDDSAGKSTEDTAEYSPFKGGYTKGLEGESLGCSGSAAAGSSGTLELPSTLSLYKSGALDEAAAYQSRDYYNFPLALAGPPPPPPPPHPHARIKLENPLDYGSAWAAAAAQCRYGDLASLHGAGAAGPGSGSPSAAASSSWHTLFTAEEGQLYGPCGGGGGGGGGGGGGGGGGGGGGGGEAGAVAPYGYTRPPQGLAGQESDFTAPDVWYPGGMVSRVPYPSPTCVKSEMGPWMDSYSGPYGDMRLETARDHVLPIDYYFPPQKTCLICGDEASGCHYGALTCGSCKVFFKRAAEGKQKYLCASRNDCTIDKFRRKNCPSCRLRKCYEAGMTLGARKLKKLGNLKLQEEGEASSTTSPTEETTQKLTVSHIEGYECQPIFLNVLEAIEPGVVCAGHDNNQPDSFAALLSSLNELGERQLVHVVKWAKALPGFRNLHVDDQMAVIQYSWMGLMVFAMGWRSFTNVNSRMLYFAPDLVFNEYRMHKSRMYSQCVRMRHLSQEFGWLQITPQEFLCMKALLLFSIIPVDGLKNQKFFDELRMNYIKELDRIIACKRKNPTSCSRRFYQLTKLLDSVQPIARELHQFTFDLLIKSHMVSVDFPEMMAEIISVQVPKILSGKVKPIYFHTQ
Method in brief: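 22Rv1 human prostate cancer cells were seeded after preconditioning in assay medium and monitored overnight, then dosed in an eight-point 1:4 dilution series from 100 uM (≤0.5% DMSO). Impedance-based growth was read at 80 h, gain-of-signal versus DMSO.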

outcome, inactive:
CC(C)c1ccc2cc(C(C)C)ccc2c1
CCCc1ccc(OC)cc1
Oc1ccc(Cl)cc1Cc1cc(Cl)ccc1O
CCCCC/C=C\CCC=O
